Measured values: PubChem BioAssay (NCI)
About 79,000 compounds went through this panel and 15% of them were active in at least one assay; those are over-represented in the sample as a whole. The source made the active and inactive calls. Rule as the data show it: active = growth inhibition above about 70%; inactive = the rest.

Experiments:
[1] = NCI Yeast Anticancer Drug Screen. Data for the mlh1 strain (AID 171);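 also: 0% = growth of vehicle-treated control cultures of the same strain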; settings: S. cerevisiae mlh1 strain growth inhibition, hits give high values
Procedure, shortened: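 Yeast carrying a defined genetic alteration in DNA damage repair or cell cycle control were exposed to test compounds. Growth inhibition was measured relative to vehicle-treated controls.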

[2] = NCI Yeast Anticancer Drug Screen. Data for the sgs1 strain (AID 173);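 also: 0% = growth of vehicle-only control cultures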; settings: S. cerevisiae sgs1 mutant, hits give high values
Procedure, shortened: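 Yeast mutant strains carrying defined defects in DNA damage repair or cell cycle control were exposed to test compounds. Growth inhibition was scored against vehicle-treated controls.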

[3] = NCI Yeast Anticancer Drug Screen. Data for the mlh1 rad18 strain (AID 175); settings: S. cerevisiae mlh1 rad18 strain growth inhibition, hits give high values
Procedure, shortened: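 Growth inhibition of the yeast strain was measured after compound exposure and expressed relative to vehicle-treated controls. The strain carries defined defects in DNA damage repair.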

[4] = NCI Yeast Anticancer Drug Screen. Data for the rad18 strain (AID 177); settings: S. cerevisiae rad18 mutant growth inhibition, hits give high values
Procedure, shortened: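 Yeast carrying a defined DNA damage repair alteration were exposed to compounds. Growth inhibition was expressed relative to vehicle-treated controls.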

[5] = NCI Yeast Anticancer Drug Screen. Data for the wt1 strain (AID 149);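 also: 0% = growth of vehicle-treated wt1 cultures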; settings: S. cerevisiae wt1 strain (SPY 50644) growth inhibition, hits give high values
Procedure, shortened: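 Readout: yeast growth inhibition, normalised to vehicle controls, in the wt1 strain exposed to test compounds.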

[6] = NCI Yeast Anticancer Drug Screen. Data for the rad50EPP+ strain (AID 151);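 also: 0% = growth of vehicle-treated control cultures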; settings: S. cerevisiae rad50 mutant strain, hits give high values
Procedure, shortened: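 Yeast strain carrying rad50 alteration (rad50EPP+) exposed to compounds; growth inhibition measured relative to vehicle-treated controls.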

[7] = NCI Yeast Anticancer Drug Screen. Data for the mgt1 strain (AID 153); settings: S. cerevisiae mgt1 mutant growth inhibition, hits give high values
Procedure, shortened: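 Yeast mgt1 strain (DNA repair/cell-cycle alteration panel) exposed to compounds; growth inhibition measured relative to vehicle-treated controls.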

[8] = NCI Yeast Anticancer Drug Screen. Data for the rad50 strain (AID 155);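 also: 0% = growth of vehicle-only cultures of the same strain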; settings: S. cerevisiae rad50 strain growth inhibition, hits give high values
Procedure, shortened: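 Compounds were tested on a yeast strain with an engineered DNA damage repair alteration; the reported value is growth inhibition normalised to vehicle treatment.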

[9] = NCI Yeast Anticancer Drug Screen. Data for the mec2-1 strain (AID 157); settings: S. cerevisiae mec2-1 strain, hits give high values
Procedure, shortened: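 mec2-1 yeast strain, carrying an alteration in DNA damage repair or cell cycle control, was exposed to compounds; growth inhibition was measured relative to vehicle-treated controls.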

[10] = NCI Yeast Anticancer Drug Screen. Data for the rad14 strain (AID 159);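 also: 0% = growth of vehicle-treated control cultures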; settings: S. cerevisiae rad14 strain growth inhibition, hits give high values
Procedure, shortened: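 Compound-treated yeast with a defined DNA-repair lesion; growth inhibition normalised to vehicle-treated cultures.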

[11] = NCI Yeast Anticancer Drug Screen. Data for the sgs1 mgt1 strain (AID 161);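 also: 0% = growth of cultures given vehicle only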; settings: S. cerevisiae sgs1 mgt1 strain, hits give high values
Procedure, shortened: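 Growth of a repair-deficient yeast mutant was monitored after compound treatment and expressed as inhibition relative to vehicle-treated cultures.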

[12] = NCI Yeast Anticancer Drug Screen. Data for the CLN2oe strain (AID 163);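 also: 0% = growth of vehicle-only control cultures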; settings: S. cerevisiae CLN2oe strain, hits give high values
Procedure, shortened: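 Yeast cells carrying a defined cell-cycle control alteration were exposed to test compounds. Growth inhibition was scored against vehicle-treated control cultures.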

[13] = NCI Yeast Anticancer Drug Screen. Data for the cln2 rad14 strain (AID 165);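 also: 0% = growth equal to vehicle treated cultures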; settings: S. cerevisiae cln2 rad14 strain, hits give high values
Procedure, shortened: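 Yeast carrying cln2 and rad14 alterations (cell cycle control and DNA damage repair) were exposed to compounds. Growth inhibition was measured against vehicle-treated controls.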

[14] = NCI Yeast Anticancer Drug Screen. Data for the bub3 strain (AID 167); settings: S. cerevisiae bub3 mutant strain, hits give high values
Procedure, shortened: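 Growth of a checkpoint-deficient yeast mutant is measured after compound exposure. Values represent inhibition relative to vehicle.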

[15] = NCI Yeast Anticancer Drug Screen. Data for the wt2 strain (AID 169);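 also: 0% = growth of vehicle-treated yeast cultures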; settings: S. cerevisiae wt2 strain growth inhibition, hits give high values
Procedure, shortened: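 Yeast cells were exposed to test compounds, and growth inhibition was measured relative to vehicle-treated controls.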

[16] = at 5.0 µM (retest, dose inferred, filed as 0.5)
[17] = at 50.0 µM (retest, dose inferred, filed as 5.0)

Measured: growth inhibition

CC[C@@]1(OC(=O)CN(C)C)C(=O)OCc2c1cc1n(c2=O)Cc2cc3ccccc3nc2-1
inactive: [1]; at 1.2 µM 0% | [1]; at 3.7 µM 2% | [1]; at 11.0 µM 42% | [2]; at 1.2 µM 6% | [2]; at 3.7 µM 28% | [3]; [16] 36% | [4]; at 1.2 µM 1% | [4]; at 3.7 µM 12% | [4]; at 11.0 µM 60%
active: [1]; at 33.0 µM 90% | [1]; at 100.0 µM 96% | [2]; at 11.0 µM 82% | [2]; at 33.0 µM 94% | [2]; at 100.0 µM 96% | [3]; [17] 94% | [3]; at 50.0 µM 97.2% | [4]; at 33.0 µM 92% | [4]; at 100.0 µM 96%

CC(C)c1ccc(C2NC(=S)NC3=C2c2ccccc2C3=O)cc1 (centres undefined)
active: [8]; at 50.0 µM 86.8% | [11]; at 50.0 µM 78% | [14]; at 33.0 µM 81% | [14]; [17] 87% | [14]; at 50.0 µM 89.7% | [14]; at 100.0 µM 88% | [3]; at 50.0 µM 74.1%
inactive: [5]; at 1.2 µM 16% | [5]; at 3.7 µM 6% | [5]; at 11.0 µM 18% | [5]; at 33.0 µM 17% | [5]; at 100.0 µM 17% | [6]; at 1.2 µM 23% | [6]; at 3.7 µM 21% | [6]; at 11.0 µM 16% | [6]; at 33.0 µM 15% | [6]; at 100.0 µM 3% | [7]; at 1.2 µM 3% | [7]; at 3.7 µM -4% | [7]; at 11.0 µM 7% | [7]; at 33.0 µM 19% | [7]; at 100.0 µM 50% | [8]; at 1.2 µM 24% | [8]; at 3.7 µM 24% | [8]; [16] 22% | [8]; at 11.0 µM 27% | [8]; at 33.0 µM 32% | [8]; [17] 31% | [8]; at 100.0 µM 54% | [9]; at 1.2 µM 17% | [9]; at 3.7 µM 11% | [9]; [16] -8% | [9]; at 11.0 µM -7% | [9]; at 33.0 µM 9% | [9]; [17] -11% | [9]; at 50.0 µM 64.1% | [9]; at 100.0 µM 28% | [10]; at 1.2 µM -8% | [10]; at 3.7 µM -14% | [10]; at 11.0 µM -18% | [10]; at 33.0 µM -20% | [10]; at 100.0 µM 11% | [11]; [16] 43% | [11]; [17] 24% | [12]; at 1.2 µM -9% | [12]; at 3.7 µM -5% | [12]; at 11.0 µM -5% | [12]; at 33.0 µM -8% | [12]; at 100.0 µM 18% | [13]; [16] -9% | [13]; [17] 26% | [13]; at 50.0 µM 66.8% | [14]; at 1.2 µM -3% | [14]; at 3.7 µM 4% | [14]; [16] -25% | [14]; at 11.0 µM 27% | [15]; at 1.2 µM 0% | [15]; at 3.7 µM 1% | [15]; at 11.0 µM 14% | [15]; at 33.0 µM 22% | [15]; at 100.0 µM 41% | [1]; at 1.2 µM 10% | [1]; at 3.7 µM -1% | [1]; at 11.0 µM 3% | [1]; at 33.0 µM 26% | [1]; at 100.0 µM 52% | [2]; at 1.2 µM 23% | [2]; at 3.7 µM 12% | [2]; at 11.0 µM 16% | [2]; at 33.0 µM 26% | [2]; at 100.0 µM 43% | [3]; [16] -36% | [3]; [17] 32% | [4]; at 1.2 µM 2% | [4]; at 3.7 µM 8% | [4]; at 11.0 µM 10% | [4]; at 33.0 µM 13% | [4]; at 100.0 µM 38%

O=C(Nc1ccn(C2CC(O)C(COC(c3ccccc3)(c3ccccc3)c3ccccc3)O2)c(=O)n1)c1ccccc1 (centres undefined)
active: [5]; at 11.0 µM 94% | [5]; at 33.0 µM 94% | [5]; at 100.0 µM 89% | [7]; at 11.0 µM 81% | [7]; at 33.0 µM 82% | [7]; at 100.0 µM 79% | [8]; [16] 85% | [8]; at 11.0 µM 89% | [8]; at 33.0 µM 87% | [8]; [17] 94% | [8]; at 100.0 µM 83% | [9]; at 11.0 µM 91% | [9]; at 33.0 µM 91% | [9]; [17] 83% | [9]; at 50.0 µM 97.6% | [9]; at 100.0 µM 88% | [10]; at 11.0 µM 78% | [10]; at 33.0 µM 81% | [10]; at 100.0 µM 78% | [11]; [17] 94% | [12]; at 11.0 µM 96% | [12]; at 33.0 µM 94% | [12]; at 100.0 µM 92% | [13]; [16] 83% | [13]; [17] 96% | [13]; at 50.0 µM 92.8% | [14]; [16] 89% | [14]; at 11.0 µM 81% | [14]; at 33.0 µM 84% | [14]; [17] 95% | [14]; at 50.0 µM 81.5% | [14]; at 100.0 µM 82% | [15]; at 11.0 µM 81% | [15]; at 33.0 µM 84% | [15]; at 100.0 µM 79% | [1]; at 11.0 µM 74% | [1]; at 33.0 µM 79% | [1]; at 100.0 µM 74% | [2]; at 11.0 µM 84% | [2]; at 33.0 µM 85% | [2]; at 100.0 µM 79% | [3]; [16] 87% | [3]; [17] 95% | [3]; at 50.0 µM 94.8% | [4]; at 11.0 µM 86% | [4]; at 33.0 µM 85% | [4]; at 100.0 µM 83%
inactive: [5]; at 1.2 µM -40% | [5]; at 3.7 µM -22% | [6]; at 1.2 µM -26% | [6]; at 3.7 µM -10% | [6]; at 11.0 µM -9% | [6]; at 33.0 µM 10% | [6]; at 100.0 µM -15% | [7]; at 1.2 µM -22% | [7]; at 3.7 µM 14% | [8]; at 1.2 µM -44% | [8]; at 3.7 µM 20% | [8]; at 50.0 µM 43.2% | [9]; at 1.2 µM -43% | [9]; at 3.7 µM -1% | [9]; [16] 64% | [10]; at 1.2 µM -32% | [10]; at 3.7 µM 9% | [11]; [16] 50% | [11]; at 50.0 µM 37.6% | [12]; at 1.2 µM -15% | [12]; at 3.7 µM 36% | [14]; at 1.2 µM -34% | [14]; at 3.7 µM -11% | [15]; at 1.2 µM -15% | [15]; at 3.7 µM 1% | [1]; at 1.2 µM -43% | [1]; at 3.7 µM -19% | [2]; at 1.2 µM 6% | [2]; at 3.7 µM 3% | [4]; at 1.2 µM -35% | [4]; at 3.7 µM 21%
